LmPK inhibitor: blocks Leishmania mexicana pyruvate kinase activity | Q27686 | Potency, µM (highest dose often 57.5 µM), for inactives: at the top dose activity change, negative = inhibition, most hits filed as inhibitors | purified LmPK, Kinase-Glo ATP luminescence, 1 h | hit rate 0.37% among 290,000; also: potency is read from the fitted curve at half-maximal effect; % is scaled to controls: 0 for no effect and ±100 for the full control effect
Target sequence (Q27686 whole entry, looked up): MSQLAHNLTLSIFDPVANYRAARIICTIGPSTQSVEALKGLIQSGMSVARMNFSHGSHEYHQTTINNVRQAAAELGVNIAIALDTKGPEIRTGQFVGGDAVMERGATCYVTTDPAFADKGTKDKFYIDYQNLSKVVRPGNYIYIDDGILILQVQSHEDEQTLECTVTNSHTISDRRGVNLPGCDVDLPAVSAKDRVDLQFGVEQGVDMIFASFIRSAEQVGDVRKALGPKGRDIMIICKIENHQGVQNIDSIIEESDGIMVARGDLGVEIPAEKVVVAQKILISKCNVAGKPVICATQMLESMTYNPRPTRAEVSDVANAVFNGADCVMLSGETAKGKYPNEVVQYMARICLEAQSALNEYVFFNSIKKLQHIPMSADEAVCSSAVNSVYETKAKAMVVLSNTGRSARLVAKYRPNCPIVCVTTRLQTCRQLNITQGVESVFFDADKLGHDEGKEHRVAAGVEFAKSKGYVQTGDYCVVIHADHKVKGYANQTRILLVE
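qHTS format; LmPK 0.1 nM; substrates PEP 0.5 mM and ADP 0.1 mM. One-hour room-temperature incubation, then coupled luciferase luminescence; 0.5 nM enzyme wells mark activation.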
Pf growth 48h: P. falciparum growth inhibition at 48 hours (one generation) | P. falciparum luciferase growth in erythrocytes, 48 h | Potency, µM (top dose mostly 28.7 µM), without a hit: at the top dose activity change, negative = inhibition, most hits filed as inhibitors | hit rate 5.9% among 310,000 | AID 504832; also: potency is read from the fitted curve at half-maximal effect; % is scaled to controls: 0 for no effect and ±100 for the full control effect
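Here the parasites carry a stable luciferase gene and grow inside erythrocytes in Albumax-based RPMI medium with compound for one erythrocytic cycle. Activity is scored as loss of luminescent signal.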
Pf growth 96h: P. falciparum growth inhibition at 96 hour, primary screen for plastid delayed-death inhibitors; P. falciparum luciferase reporter growth, 96 h; Potency, µM (doses to about 28.7 µM), without a hit: at the top dose activity change, negative = inhibition, most hits filed as inhibitors; hit rate 6.9% among 320,000; AID 504834; also: potency is read from the fitted curve at half-maximal effect; % is scaled to controls: 0 for no effect and ±100 for the full control effect
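Two parasite generations (96 h, 37 C, 5% CO2) of compound exposure in infected erythrocytes (0.05% parasitemia, 2% hematocrit). Luciferase-reporter P. falciparum; decreased luminescence indicates inhibited growth, aimed at apicoplast-acting delayed death.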
Shiga toxin inh: blocks Shiga toxin action in Vero cells | Vero cells, Shiga toxin protein synthesis inhibition reporter | inhibition, % at 38.7 µM | hit rate 9.2% among 290,000 | AID 2315; in the data active = inhibition mostly above about 28%, no sharp cut-off; inactive = mostly below about 43%; also: 0% is about no effect
CHX counter: counter-screen hit for Shiga toxin inhibitors, cycloheximide; cell reporter, cycloheximide protein synthesis inhibition counterscreen; max response, %; hit rate 12% among 300,000; AID 2314; in the data active = max response mostly above about 13%, no sharp cut-off; inactive = mostly below about 14%; also: read at 38.3 µM for the half of the compounds with a filed dose; 0% is about no effect
The depositor's hits bear a star; ? = inconclusive; . = not tested or not shown; + = active, no number; ! = a repeat was not active; [ ] = remark or other dose. Hits are enriched below; roughly 22% of the tested compounds scored in any of these assays. Unless noted, calls follow the shape of the dose curve; as a rule, active = well fitted inhibition curve with a large enough effect; inconclusive = small, poorly fitted or top-dose-only effect, or another doubt; inactive = no such curve, though single readings can be large or run the other way.

SMILES | LmPK inhibitor | Pf growth 48h | Pf growth 96h | Shiga toxin inh | CHX counter
O=C(c1ccc(-c2cc(O)c3ncccc3c2)cc1)N1CCNCC1 | . | 9.28µM* | 9.28µM* | . | .
Cc1nc2sc3c(NCc4ccco4)ncnc3c2c2c1COC(C)(C)C2 | 2.2% | 6.57µM* | 11.7µM* | -3.5 | -1.4
COc1cc(C2C3=C(CCCC3=O)Nc3[nH]n(-c4ccccc4)c(=O)c32)ccc1O (configuration not stated) | -0.8% | 5.22µM* | ? | 7.4 | -2.8
COc1ccc(N2CC(C(=O)Nc3ccccc3N3CCCC3)CC2=O)c(OC)c1 (configuration not stated) | . | 15.5% | 6.0% | . | .
CC(CCOC1=NS(=O)(=O)c2ccccc21)NC(=O)C(=O)Nc1ccccc1 (configuration not stated) | 4.3% | 65.1% | 66.9% | 65.1* | 29.4*
O=C(Nc1ccc2c(c1)OCO2)C1CCCN1C(=O)Nc1cccc(F)c1 (configuration not stated) | 3.7% | ? | . | 15.0 | 14.9
O=C(NN1CCOCC1)c1ccccc1 | -9.8% | ? | 9.6% | -21.6 | 5.6
O=c1c2c3c(sc2nc2n1CCCCC2)CCC3 | -4.1% | 10.0% | 17.9% | 69.5 | 26.6
CC(=O)CC1OC(=O)C(Br)=C1NCc1ccccc1 (configuration not stated) | 1.6% | -2.0% | 7.38µM* | 28.5 | 21.9*
C#CCOCCOCCOCCNc1nc(N2CCN(C(=O)Cn3cc(CCCCN)nn3)CC2)nc(N2CCN(C(=O)[C@H]([C@@H](C)CC)n3cc(CCCN=C(N)N)nn3)CC2)n1 | . | 0.738µM* | ? | . | .
Cn1ncc(Cl)c1C(=O)N/N=C/c1cc2c(cc1[N+](=O)[O-])OCO2 | -2.4% | 4.2% | ? | -20.6 | 5.3
CCOC(=O)c1sc(N2C(=O)C(O)=C(C(=O)c3ccc(C)o3)C2c2ccc(OC)c(OC)c2)nc1C (configuration not stated) | -5.0% | -20.3% | 14.3% | -15.4 | 10.9
COc1c(C)cc(S(=O)(=O)NCc2ccco2)c(C)c1C | 3.5% | ? | ? | 21.0 | 14.7*
CC(=O)Nc1nnc(COc2ccc(Cl)cc2)s1 | 5.9% | 305.1% | 11.5% | 92.2* | 56.6*
COc1ccccc1-c1nc(SCC(=O)N2CCC(C(N)=O)CC2)n[nH]1 | . | -11.2% | -47.1% | . | .
Cc1ccc(-n2cc(CN(C)Cc3ncc[nH]3)c(-c3cccc(C)c3)n2)cc1 | 0.8% | 2.62µM* | 0.5% | -4.7 | 2.3
CC1=Nc2cc(C(=O)NCCCOC(C)C)ccc2Sc2ccccc21 | -1.3% | ? | ? | 15.3 | 14.2
Cc1cccc(Cn2nc(C(C)(C)C)cc2C(=O)Nc2ccc(F)cc2)c1 | 2.0% | 10.4µM* | 9.28µM* | 36.2 | 18.5*
CCOc1ccc(NC(=O)CC(=O)Nc2ccc(OCC)cc2)cc1 | -7.2% | . | 31.2% | 66.6* | 12.2
CCC(=O)N1CCc2cc(S(=O)(=O)N3CCN(c4ccccc4)CC3)ccc21 | -5.1% | 25.5% | ? | 64.5 | 14.1
COc1ccc(NC(=O)COc2nc3ccccc3nc2N2CCOCC2)c(OC)c1 | 1.7% | 47.5% | 9.8% | 0.7 | -0.9
O=C1c2cccc3c(N4CCCCC4)ccc(c23)C(=O)N1c1cccc(O)c1 | -0.4% | ? | 10.2% | 89.8* | 60.8*
O=C(Nc1ccc(N2CCN(C(=O)c3ccccc3)CC2)cc1)c1cc2ccccc2o1 | 2.0% | 11.7µM* | . | -10.7 | -5.2
COC(=O)c1cn(NC(=O)c2cc(OC)c(OC)c(OC)c2)c(=O)c2ccccc12 | 0.1% | 3.7% | 3.29µM* | 29.4 | -0.9
Cc1ccc(N2CC(C(=O)Nc3nnc(SCC(=O)N4CCOCC4)s3)CC2=O)cc1 (configuration not stated) | -5.0% | -13.4% | -23.9% | 2.8 | -0.2
SMILES | LmPK inhibitor | Pf growth 48h | Pf growth 96h | Shiga toxin inh | CHX counter
O=C(NCCC1CCCCN1S(=O)(=O)c1ccc(F)cc1)C(=O)Nc1ccccc1 (configuration not stated) | . | -26.0% | ? | . | .
COc1ccccc1-n1nc(C)cc1N | 10.9% | -3.6% | 2.7% | 53.1 | -3.3
COc1ccc(S(=O)(=O)N(CC(=O)N/N=C/c2cccs2)c2ccc(C)cc2)cc1OC | 1.3% | -9.7% | . | -13.6 | -4.2
Cc1cc(Nc2nc3ccccc3nc2Cl)n(-c2ccccc2C)n1 | 2.6% | 1.47µM* | 1.47µM* | 16.4 | -3.3
CC(=O)Nc1ccc(SCC(c2ccccc2)N2CCN(CCc3ccccc3)CCC2=O)cc1 (configuration not stated) | . | . | . | 33.8 | 25.6
COc1ccc(C(CC(=O)Nc2ccc(C)cn2)N2Cc3ccccc3C2=O)cc1 (configuration not stated) | 8.7% | ? | 21.1% | 4.7 | 0.6
CCN(CC)CCCNC(=O)c1cc2c(-c3ccc(Cl)cc3)nn(C)c2s1 | 7.8% | . | ? | 14.3 | 13.4
CC(NC(=O)c1sc2ccccc2c1Cl)C1CCCO1 (configuration not stated) | -6.2% | 113.0% | 78.1% | 24.1 | 35.6*
CC(C)CNC(=S)NC(=O)c1csc([N+](=O)[O-])c1 | -4.1% | 7.0% | -1.9% | 10.9 | 10.6
Cc1ccc(C)c(CNc2ccc(S(=O)(=O)N3CCCCC3)cc2)c1 | . | 11.7µM* | ? | . | .
CCCCc1cc(=O)oc2cc(OCC(=O)Nc3ccccn3)ccc12 | -17.8% | 81.2% | 45.1% | 97.8* | 40.2*
CCCCOc1ccc(-c2nc(-c3cccnc3)no2)cc1 | -1.3% | 44.8% | 26.3% | 79.7* | 25.1*
C(/C=C/c1ccccc1)=N/N1CCN(c2ccccc2)CC1 | -20.1% | 101.8% | 88.2% | 40.9 | 16.4*
Cc1cc(C)cc(NC(=O)c2cc(S(=O)(=O)NCc3ccco3)ccc2F)c1 | 6.1% | 20.7% | 3.8% | 45.5 | 14.6*
COc1cccc(C(=O)Nc2nnc(-c3ccccc3)s2)c1 | 3.1% | -24.0%[0.00184 µM] | ? | 112.2* | 33.5*
CCN1CC(CNC(=O)c2ccc3nc(Cc4cccc(Cl)c4)oc3c2)CC1=O (configuration not stated) | -3.4% | 0.5% | 32.6% | -12.5 | -0.9
Cc1ccc(NC(=O)C2CCCN2C(=O)OCc2ccccc2)cc1F (configuration not stated) | 8.5% | 7.5% | ? | -3.2 | 8.3
CC(C)C1COS(=O)(=O)NC1CC(=O)SC(C)(C)C (configuration not stated) | -0.2% | 49.8% | -14.2% | -8.1 | -2.1
COc1cccc(C2C3=C(CCCC3=O)Nc3[nH]n(-c4ccccc4)c(=O)c32)c1 (configuration not stated) | 1.4% | -10.2% | -18.4% | 25.1 | -5.4
CCC(=O)N1CCN(c2ccc(NC(=O)c3ccc(N4CCOCC4)c([N+](=O)[O-])c3)cc2)CC1 | 0.4% | ? | 9.3% | 14.7 | -3.0
C(=C\c1ccccc1)/C=N/N1CCN(c2ccccn2)CC1 | -17.4% | 107.4% | 181.1% | 48.2* | 39.4*
Cc1cccc(C)c1Nc1nnc(SCC(=O)Nc2cc(S(=O)(=O)N3CCCCC3)ccc2Cl)s1 | 1.3% | 13.1µM* | ? | -1.9 | -1.9
C/C(N)=C(/C#N)C(=O)COC(=O)CCSc1ccccc1 | 0.7% | 4.2% | 15.8% | -9.6 | 10.6
CN(C)c1cc[n+](CC(=O)Nc2ccc(Cl)cc2)cc1 | -3.3% | 0.0828µM* | ? | 5.8 | -1.1
